Laboratory results reported in PubChem BioAssay (NCI).
“And” between values parts separate entries of the source, which are not always exact repeats. Equal values may be shown once. Compounds without any hit were thinned out: in the full panel of roughly 79,000, 15% have a hit. Cut-off read from the data, not from the text of the source: active = growth inhibition above about 70%; inactive = the rest.

Key:
[1] = NCI Yeast Anticancer Drug Screen. Data for the rad50 strain (AID 155);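 note: 0% = growth of vehicle-only cultures of the same strain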; conditions: S. cerevisiae rad50 strain growth inhibition, active compounds read high; at 50.0 µM unless noted
In short: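 Growth of the mutant yeast was measured after compound exposure and referenced to vehicle-treated cultures.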

[2] = NCI Yeast Anticancer Drug Screen. Data for the mec2-1 strain (AID 157); conditions: S. cerevisiae mec2-1 strain, active compounds read high; at 50.0 µM unless noted
In short: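 Compounds were applied to mec2-1 yeast cells. Their growth was then compared with that of vehicle-treated cultures to give growth inhibition.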

[3] = NCI Yeast Anticancer Drug Screen. Data for the sgs1 mgt1 strain (AID 161);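 note: 0% = growth of cultures given vehicle only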; conditions: S. cerevisiae sgs1 mgt1 strain, active compounds read high; at 50.0 µM unless noted
In short: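 Yeast cells carrying a defined DNA-repair defect were exposed to test compounds. Growth inhibition was measured relative to vehicle-treated controls.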

[4] = NCI Yeast Anticancer Drug Screen. Data for the cln2 rad14 strain (AID 165);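 note: 0% = growth equal to vehicle treated cultures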; conditions: S. cerevisiae cln2 rad14 strain, active compounds read high; at 50.0 µM unless noted
In short: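 Strain: cln2 rad14 yeast, altered in cell cycle control and DNA damage repair. Read-out: growth inhibition vs vehicle.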

[5] = NCI Yeast Anticancer Drug Screen. Data for the bub3 strain (AID 167); conditions: S. cerevisiae bub3 mutant strain, active compounds read high; at 50.0 µM unless noted
In short: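 Whole-cell yeast assay. The mutant strain was incubated with compounds, and growth inhibition was determined by comparison with vehicle-treated cells.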

[6] = NCI Yeast Anticancer Drug Screen. Data for the mlh1 rad18 strain (AID 175); conditions: S. cerevisiae mlh1 rad18 strain growth inhibition, active compounds read high; at 50.0 µM unless noted
In short: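 A repair-deficient yeast strain is exposed to test compound, and growth is scored relative to vehicle-treated controls.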

Measured: growth inhibition

CCCCCC(Br)C(Br)CC(Br)C(Br)CC(Br)C(Br)CCCCC(=O)O (stereo not drawn)
inactive: [1] 11.2% | [2] -5.8% | [3] 9.6% | [4] -31.9% | [5] -0.7% | [6] 22.6%

O=c1oc2c3ccc4ccccc4c3n(CCN3CCOCC3)c2c2ccccc12
inactive: [1] 19.1% | [2] -3.6% | [3] -29.6% | [4] 2.35% | [5] -19.9% | [6] -3.9%

CCNC(=O)c1ccc(C(C)C)cc1
inactive: [1] 8.4% | [2] -7.2% | [3] 14.2% | [4] 4.75% | [5] 2.15% | [6] 5.75%

COC(=O)C1CCCCCCCCCCC12SCCCS2 (stereo not drawn)
inactive: [1] -32.5% | [2] -11.4% | [3] -17.5% | [4] 16.2% | [5] -5.7% | [6] -30%

CC(C)CC(C(=O)NC1CCCCC1)N1C(=O)c2ccccc2C1=O (stereo not drawn)
inactive: [1] -17.1% | [2] 1.9% | [3] -4.3% | [4] -8.2% | [5] -4.4% | [6] 20.7%

COC(=O)c1cc2ccc(OC(C)=O)c(OC(C)=O)c2cn1
inactive: [1] 20.2% | [2] -20.2% | [3] 6.05% | [4] 9.3% | [5] 3.35% | [6] 19.9%

Cc1c2ccncc2c(C)c2c1[nH]c1ccc(O)cc12
inactive: [1] 16.9% | [2] 14.2% | [3] 43.9% | [4] 23.6% | [5] 19.5% | [6] 58.9%

CC1(C)Oc2ccccc2OC1O (stereo not drawn)
inactive: [1] 1.5% | [2] 0.85% | [3] -1.75% | [4] -14.7% | [5] -10.2% | [6] 3%

Cc1ccccc1Cc1nccc2c1[nH]c1ccccc12
inactive: [1] -3% and -0.7% | [2] -11.5% and -15.1% | [3] -9.05% | [4] -29.5% | [5] -8.45% | [6] -16.9% and 50.1%

COC(=O)c1ccccc1OC
inactive: [1] 20.1% | [2] 15.8% | [3] -2.2% | [4] 6.75% | [5] -2.05% | [6] 3.1%

O=C1/C(=C/c2cccc([N+](=O)[O-])c2)Cc2ccccc21
inactive: [1] 12.7% | [2] -5.9% | [3] 5.65% | [4] 14.1% | [5] 17.6% | [6] 5.05%

CC(CC(=O)Nc1ccccc1CC(c1c[nH]c2ccccc12)c1c[nH]c2ccccc12)C(=O)O (stereo not drawn)
inactive: [1] 0.6% | [2] -14.2% | [3] 3.4% | [4] -12.9% | [5] 6.7% | [6] 17.5%

O/N=C1\c2ccccc2-c2cccc(Br)c21
inactive: [1] 0.25% | [2] 2.9% | [3] 4.55% | [4] -40.6% | [5] -9.6% | [6] 5.45%

Cc1cccc(NC(=O)N(C(C)C)C(C)C)c1
inactive: [1] -16.4% | [2] -38.2% | [3] -3.55% | [4] 2.8% | [5] 5.8% | [6] -27.6%

Cc1ccc(NC(=O)CCCl)cc1
inactive: [1] 3.4% | [2] -1.55% | [3] 2.05% | [4] -19.1% | [5] -0.5% | [6] -14.3%

Cc1nc(Nc2nc3ccccc3[nH]2)[nH]c(=O)c1CCO
inactive: [1] 9.6% | [2] 5.4% | [3] -7.3% | [4] 21.9% | [5] 15.8% | [6] -6.45%

O=C1C=C(c2ccccc2)C(c2ccccc2)/C1=N/O (stereo not drawn)
inactive: [1] 11.3% | [2] -12.9% | [3] 2.55% | [4] 13.1% | [5] 11.9% | [6] -9.85%

COC1CCC(OS(C)(=O)=O)C(C)O1 (stereo not drawn)
inactive: [1] 16.8% | [2] -45.9% | [3] 4.6% | [4] -2.15% | [5] -38.7% | [6] 9.85%

Cc1ccc2ccccc2c1CN(C)C
inactive: [1] 4.7% | [2] -1.05% | [3] -8.6% | [4] -61% | [5] -3.45% | [6] -12.7%

CCOC(C)(Cc1ccccc1[N+](=O)[O-])OCC
inactive: [1] 11.4% | [2] 4.3% | [3] -4.05% | [4] 2.5% | [5] -3.6% | [6] 18.5%

COc1cccc(C2SCC(=O)N2c2ccc(-n3c(-c4ccccc4)nc4ccccc4c3=O)cc2)c1OC (stereo not drawn)
inactive: [1] 11.9% | [2] 26.4% | [3] 0.9% | [4] -9.7% | [5] 22.4% | [6] 26.9%

CCCCCCCCCCCCCCCCCc1c(Cl)c(Cl)c(Cl)c(Cl)c1Cl
inactive: [1] 47% | [2] -4% | [3] 26.4% | [4] -45.1% | [5] -2.75% | [6] -6.6%

COc1cccc(Br)n1
inactive: [1] -4.15% | [2] -17.1% | [3] 6.95% | [4] 15.1% | [5] -8.85% | [6] 26.9%

CC1Cn2c(Cc3ccccc3)nnc2S1 (stereo not drawn)
inactive: [1] -15.2% | [2] 1.25% | [3] 5.45% | [4] 19.5% | [5] -4.6% | [6] -4.75%

CCCC1OC(c2cc3c(cc2Br)OCO3)OCC1CC (stereo not drawn)
inactive: [1] -4.5% | [2] -8.9% | [3] 9.25% | [4] 3.1% | [5] 23.1% | [6] -4.7%

O=C1OC2(CCCCC2)OC1c1ccccc1 (stereo not drawn)
inactive: [1] 23.4% | [2] 4.2% | [3] 11.9% | [4] 10.5% | [5] 16.2% | [6] 33.5%

CS(=O)CCC1C(=O)OC(C(C)(C)C)N1C(=O)c1ccccc1 (stereo not drawn)
inactive: [1] 8.25% | [2] 3.65% | [3] 4.55% | [4] -12.3% | [5] -0.85% | [6] -0.4%

c1ccc(CNc2nnnc3ccccc23)cc1
inactive: [1] -2.75% | [2] -1.45% | [3] -2.4% | [4] -30.8% | [5] -14.5% | [6] 2.2%

CCOC(=O)CSC#N
inactive: [1] -2.05% | [2] -0.85% | [3] 1.35% | [4] 7.4% | [5] 21.2% | [6] 2.9%

N#CCCC(C#N)(CCC#N)C(N)=O
inactive: [1] 11.9% | [2] -18% | [3] -2.6% | [4] -49.6% | [5] 5.2% | [6] 1.55%

Nc1nc2ncn(CCO)c2c(=O)[nH]1
inactive: [1] 9.4% | [2] 1.95% | [3] 2.8% | [4] -0.65% | [5] 3.35% | [6] 16.4%

O=C1c2ccccc2CC(c2ccccc2)N1c1ccccc1 (stereo not drawn)
inactive: [1] 51.1% | [2] 0.4% | [3] 31.4% | [4] -22.4% | [5] 3.55% | [6] 32.1%

COc1cccc(N(CN2CC=CC2=O)C(C)=O)c1
inactive: [1] -1.65% | [2] 6.3% | [3] 10.6% | [4] 18.6% | [5] -16.8% | [6] -44.3%

COC(=O)N/N=C(/CCC(=O)Nc1ccc(C)c(C)c1)CC(=O)C(C)(C)C
inactive: [1] -10.8% | [2] -12.1% | [3] 8.45% | [4] 2% | [5] 19.1% | [6] -1.9%

Cc1ccc(S(=O)(=O)ONNc2nccc3ccccc23)cc1
inactive: [1] 16.9% | [2] 7.05% | [3] 1.55% | [4] -16.8% | [5] 1.15% | [6] 19.4%

COc1ccc2[nH]c3cc4c(=O)c5cc(OC)ccc5[nH]c4cc3c(=O)c2c1
inactive: [1] -31.6% | [2] -15.8% | [3] -6.2% | [4] 5.05% | [5] -2.9% | [6] -37.6%

CN(C)c1ccc(/C=C(\NC(=O)c2ccccc2)c2nc3ccccc3c(=O)o2)cc1
inactive: [1] 8.45% | [2] 10.3% | [3] 3.95% | [4] 11.5% | [5] -15.8% | [6] -9.3%

CCOC(=O)NC(=O)c1cn(CCSCCOC(=O)NCCCCCCNC(=O)OCCSCCn2cc(C(=O)NC(=O)OCC)c(=O)n(C)c2=O)c(=O)n(C)c1=O
inactive: [1] -26% | [2] -10.6% | [3] -29.7% | [4] 7.9% | [5] -0.35% | [6] -18.4%
